# Measurements reported in PubChem BioAssay AID588413 (Sanford-Burnham Center for Chemical Genomics, 2011).
# Out of some 340,000 compounds screened, about 2,500 (0.74%) were called active.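 How the source made its calls: active means inhibition above about 55% (limit read from the data); inactive means the rest.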 The full list was thinned out, with actives kept by preference.
# Assay: Gli-Sufu pathway antagonists, primary screen, luciferase luminescence, Sufu-KO-LIGHT cells, uHTS (AID 588413);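 further: 0% = DMSO-treated cells and 100% = wells with medium but no cells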
# Details: Sufu-KO-LIGHT fibroblasts, Gli luciferase reporter luminescence; at 5 µM; active compounds read high
row,SMILES,inhibition
1,Cc1ccsc1C(=O)OCC(=O)c1cc(C)n(CC2CCCO2)c1C (stereo unspecified),72.1% (active)
2,COC[C@@H]1NS(=O)(=O)c2ccc(Br)cc2O[C@H]1c1ccccc1,15.6% (inactive)
3,COc1ccc(C(=O)OCC(=O)c2cc(C)n(CC3CCCO3)c2C)cc1[N+](=O)[O-] (stereo unspecified),-7.49% (inactive)
4,COC(=O)Cc1[nH]n(-c2nc3ccccc3s2)c(=O)c1C(C)=Nc1ccc(OC)cc1,79.5% (active)
5,CCn1c(NCCc2ccc(OC)c(OC)c2)nc2c1c(=O)n(C)c(=O)n2C,11.3% (inactive)
6,CCNC(=S)NNC(=O)c1ccc2ncccc2c1,-4.73% (inactive)
7,CCCCCCCCn1c2c(c(=N)c3c1CCC3)CCCC2,89.4% (active)
8,CC1(C)CC2CC(C)(CN2c2ncnc3ccc(Br)cc23)C1 (stereo unspecified),62.2% (active)
9,Cc1ccccc1NC(=O)NC1(C(=O)N2CCCC2)CCCCC1,44.2% (inactive)
10,Cc1noc(NS(=O)(=O)c2ccc(N3CC(O)=C(c4ccccc4)C3=N)cc2)c1C,-2.28% (inactive)
11,CC[C@H]1CN2CCc3cc(OC)c(OC)cc3[C@@H]2C[C@@H]1C[C@H]1NCCc2cc(OC)c(OC)cc21,71.3% (active)
12,CCc1nc2sc3c(Cl)ncnc3c2c2c1CCCC2,-1.03% (inactive)
13,CC1CCCN(C(=O)Cn2c(=O)oc3ccccc32)C1 (stereo unspecified),1.13% (inactive)
14,CCS(=O)(=O)N1CCCC(C(=O)NCCCN(C)Cc2ccccc2)C1 (stereo unspecified),9.61% (inactive)
15,COc1ccc(F)cc1C(=O)C1CCCN(C(=O)CCc2ccccn2)C1 (stereo unspecified),12.7% (inactive)
16,CN(C(=O)c1cccc([N+](=O)[O-])c1)c1ccccc1C(=O)NCc1ccccc1,0.49% (inactive)
17,CCc1ccc(C2C(C#N)=C(N)N(N(C)C)C3=C2C(=O)CCC3)s1 (stereo unspecified),-0.42% (inactive)
18,COc1ccc(CCNC(=O)C(=O)NCC2CCCN2S(=O)(=O)c2cccs2)cc1OC (stereo unspecified),6.8% (inactive)
19,CCc1ccc[n+](-c2nc([O-])sc2C=O)c1,6.64% (inactive)

row,SMILES,inhibition
1,COc1ccc(OC)c(Cc2cnc3nc(N)nc(N)c3c2C)c1,63.1% (active)
2,Cc1nc2nc[nH]n2c(=O)c1C/C=C/c1ccccc1,26.2% (inactive)
3,CC(C)NC(=O)C(=O)NCCN1CCN(S(=O)(=O)c2ccc(Cl)cc2)CC1,-1.75% (inactive)
4,CC(C)N(C(=O)CN1CCN(S(=O)(=O)c2ccc(Br)s2)CC1)C(C)C,-1.96% (inactive)
5,Cc1cccc(C)c1NC(=S)N1CCCCCC1,3.64% (inactive)
6,Cn1c(=O)c2c(nc(OCc3cccnc3)n2Cc2ccccc2)n(C)c1=O,8.04% (inactive)
7,CCC(NC(=O)C1CCCC1)c1ccc(C)cc1 (stereo unspecified),-10.2% (inactive)
8,Cc1nn(C)c(Cl)c1CN1CCC(n2nccc2NC(=O)C2CCCC2)CC1,61.7% (active)
9,CC(=O)c1ccc(Oc2cc(C)nc(-n3nc(C)cc3C)n2)cc1,30.8% (inactive)
10,O=C(NC1CCc2ccccc21)C12CN(Cc3ccccc3)CC1C(c1cccc([N+](=O)[O-])c1)=NO2 (stereo unspecified),6.88% (inactive)
11,Cn1c(=O)n(C)c2cc(NS(=O)(=O)c3ccc(F)cc3)ccc21,0.54% (inactive)
12,Cc1ccc(C(=O)NC(=S)NCCN2CCOCC2)cc1,-9.17% (inactive)
13,COc1cccc(Oc2ccc(N)cc2)c1,-23.1% (inactive)
14,Cc1ccc(-n2c(SCC(=O)N/N=C/C=C/c3ccccc3[N+](=O)[O-])nc3ccccc3c2=O)cc1,14.2% (inactive)
15,CCOC(=O)c1ccc(S(=O)(=O)N(CCO)Cc2cc3cc(OC)c(OC)cc3[nH]c2=O)cc1,1.66% (inactive)
16,CC(C)OC(=O)c1ccc(NCc2cc(O)ccc2O)cc1Cl,-6.82% (inactive)
17,CC(=O)Nc1ccc(Nc2c([N+](=O)[O-])cc(S(C)(=O)=O)cc2[N+](=O)[O-])cc1,-0.18% (inactive)
18,CCOC(=O)[C@H]1[C@H]2COc3ccc(Cl)cc3[C@@H]2N2C(=O)c3cc(C)ccc3NC(=O)[C@@]12C,1.26% (inactive)
19,Cc1ccc(S(=O)(=O)c2nc(-c3cccs3)oc2NCc2cccnc2)cc1,3.04% (inactive)

row,SMILES,inhibition
1,COc1ccc(C(=O)NCC(=O)N/N=C/c2ccc([N+](=O)[O-])o2)cc1OC,-0.07% (inactive)
2,Cc1ccc(-n2ncc3c2CCCC3NC(=O)c2cnccn2)cc1C (stereo unspecified),20.6% (inactive)
3,OCC1(Cc2ccccc2)CCN(Cc2cc3ccccc3o2)CC1,22.4% (inactive)
4,COc1ccc2c(c1)c(=Cc1ccc(N(C)C)cc1)c1cc(-c3ccccc3)[n+](C)n12,71.7% (active)
5,CN1C(CC(=O)Nc2ccc(Br)cc2)c2ccccc2CC1(C)C (stereo unspecified),75.8% (active)
6,COc1ccc2c(c1)CCNC2Cc1ccc(OC)c(O)c1 (stereo unspecified),7.38% (inactive)
7,COc1cc2c(cc1OC)CN(CC(=O)Nc1ccc(F)cc1)CC2,9.09% (inactive)
8,CNCC(O)c1ccc(O)c(O)c1 (stereo unspecified),-2.95% (inactive)
9,COc1ccc(C(=O)NC2CCCc3c2cnn3-c2cccc(C)c2C)c(OC)n1 (stereo unspecified),57% (active)
10,CC1=C(C(=O)NC2CC(C)(C)Cc3c2cnn3-c2ccc(C)cc2)OCCO1 (stereo unspecified),13.4% (inactive)
11,CC(CN1CCC(n2nccc2NC(=O)C2CCCC2)CC1)c1ccccc1 (stereo unspecified),8.83% (inactive)
12,COCC(=O)Nc1ccc(Br)cc1,-3.01% (inactive)
13,Brc1c(CSc2nncc3ccccc23)nc2ccccn12,65% (active)
14,O=C(COc1ccc(Cl)cc1Cl)NCCCNC(=O)c1cnccn1,-2.79% (inactive)
15,COC(=O)C1CC2=C(CC(C)(C)CC2=O)N(c2ccccc2)C1=O (stereo unspecified),4.81% (inactive)
16,CC(=O)N1CCCc2cc(S(=O)(=O)N3CCCC(C(=O)N4CCN(c5cccc(Cl)c5)CC4)C3)ccc21 (stereo unspecified),64.5% (active)
17,Cc1nnc(SCC(=O)Nc2cccc(N)c2)n1-c1ccccc1,-28.9% (inactive)
18,CC(=O)c1cc(-c2ccccc2)n(CCC(=O)NC2CCCCCC2)c1C,1.89% (inactive)
